Assay outcomes: PubChem, several laboratories
PERK inhibitor: block of dimerizer-induced PERK translation repression, primary screen, PERK inhibitor project, CHO PERK-DD cells, SEAP luminescence, HTS; AID 1416, 2008; 220,000 compounds, 0.17% hits; Eukaryotic translation initiation factor 2-alpha kinase 3 (Homo sapiens), Q9NZJ5; inhibition, % at 5.6 µM; CHO PERK-DD fusion, SEAP luminescence translation reporter;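 active = inhibition above the mean inhibition of all tested compounds plus 3 SD, set separately per screening campaign, cut at about 2.9% in these data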;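 also: PERK kinase domain activated by AP20187 dimerizer at 100 nM; 0% = DMSO with dimerizer and 100% = rapamycin at 8.4 µM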
ROMK primary: ROMK potassium channel modulators, primary screen, cell-based, thallium flux, MLSMR library; B-score at 10 µM; 130,000 compounds, 2% hits; AID 1918, 2009; Tet-inducible ROMK, thallium flux fluorescence; actives lie on both sides;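 active = signal ratio slope over the read window, or its plate-corrected B-score, at least 3 SD from the plate mean, either direction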;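 also: B-score of the F/F0 ratio slope over 7 to 12 s after thallium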
Target sequence (P48048 whole entry, looked up): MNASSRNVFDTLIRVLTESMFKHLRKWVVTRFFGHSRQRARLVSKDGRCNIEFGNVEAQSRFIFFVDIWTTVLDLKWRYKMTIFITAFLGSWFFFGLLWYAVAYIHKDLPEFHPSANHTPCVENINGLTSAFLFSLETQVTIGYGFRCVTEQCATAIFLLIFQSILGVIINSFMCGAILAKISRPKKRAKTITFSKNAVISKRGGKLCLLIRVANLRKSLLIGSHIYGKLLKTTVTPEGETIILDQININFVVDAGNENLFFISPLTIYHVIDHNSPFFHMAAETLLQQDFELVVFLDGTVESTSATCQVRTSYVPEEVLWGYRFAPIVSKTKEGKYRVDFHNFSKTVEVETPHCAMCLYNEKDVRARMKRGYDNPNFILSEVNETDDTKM
WT yeast gro inh: growth inhibition of WT strain, primary screen, mitochondrial fusion inhibitor project, WT and mutant strains, chemical genetic | mitochondrial fusion phenotypic screen | inhibition, % at 10 µM | 190,000 compounds, 2.1% hits | AID 1362, 2008; in the data active = inhibition above about 58%; tested in S. cerevisiae
Arbovirus anti: antivirals against arbovirus infection, primary screen, cell-based, full library, 10K replicate subset; arbovirus infection cell-based antiviral screen; 200,000 compounds, 0.37% hits; inhibition, % at 10 µM; in the data active = inhibition above about 30%
* marks the source's active call; other numbers are inactive results; . = not tested or not shown. This is a sample that favours compounds with a hit; in the whole collection about 3.3% have one here.

SMILES	PERK inhibitor	ROMK primary	WT yeast gro inh	Arbovirus anti
C/C(=N\NC(=O)COc1ccc(C(C)(C)C)cc1)c1ccc(-n2ccnc2)cc1	0	-0.13	71*	-15
Cc1ccc(C(=O)N/C(=C\c2cccs2)C(=O)NCc2cccnc2)cc1	0	0.3	-7	30*
O=C(CSc1nnnn1-c1ccc(Cl)cc1)N1CCc2ccccc2C1	-1	-0.38	81*	9
OC(CSc1c(Cl)cccc1Cl)CN1CCN(c2ccccc2F)CC1 (stereo not drawn)	-1	.	66*	4
CC1(C)CC(c2nc(-c3ccccc3)cs2)CCS1 (stereo not drawn)	1	.	61*	7
Cc1ccc2c(c1C)NC(C)CC2C (stereo not drawn)	3.4*	-0.014	10	-2
Cc1cccc(C)c1NC(=S)NC(C)CCc1ccccc1 (stereo not drawn)	0	.	73*	3
CC1(C)C(N(O)C(=O)Nc2ccc(Cl)cc2)N(c2ccc(Cl)cc2)C(=O)N1CC(=O)NN (stereo not drawn)	-1	1.4	-13	-6
CC(C)Cn1c2c(c(O)c(C(=O)Nc3nccs3)c1=O)CCCC2	0	.	35	37*
CCOc1cc(CNCCO)cc(Br)c1OCc1ccccc1Cl	-1	-1.7	98*	-36
Cc1cccc(NC(=S)NCCC(c2ccccc2)c2ccccc2)c1	1	.	69*	-27
COC(=O)CSc1cc([N+](=O)[O-])cc2c1c(C1OCCO1)nn2-c1ccccc1	1	1.4	-14	-2
Cc1ccccc1NC(=S)N(Cc1cccnc1)Cc1ccccc1Cl	0	0.65	6	16
CN(c1ccccc1)c1ccc(/C=C(\C#N)c2nnc3n2CCCCC3)cc1[N+](=O)[O-]	0	.	-10	-27
CCCC(C)NC(=S)Nc1cc(C)cc(C)c1 (stereo not drawn)	1	.	73*	6
COc1cccc(-c2nc(OC(C)C)c3ccccc3n2)c1	1	.	61*	-11
S=C(Sc1ccc(Cl)cc1)Sc1ccc(Cl)cc1	2	0.56	.	.
Cc1nsc(N)c1C(=O)O	3.4*	.	.	.
CC(C)(C)c1ccccc1OCCOCCN1CCCCCC1	0	-0.0087	68*	-5
O=c1oc(-c2ccccc2)nc2sc3c(c12)CCCC3	0	0.019	6	32*
COc1cc(C2Nc3ccccc3C(=O)N2c2ccc3c(c2)OCCO3)ccc1OCC(C)C (stereo not drawn)	-1	-0.43	22	-17
NC(=O)C1CCN(C(=S)c2ccc(-c3ccc(Br)cc3)o2)CC1	0	-0.088	-2	0
NC(=O)CSc1nnc(CNc2ccc(F)cc2)n1CC1CCCO1 (stereo not drawn)	3.0*	.	1	-1
Cc1c(CN(C)C)c2c(n1Cc1ccccc1)C(=O)c1ccc(Br)cc1-2	-2	-0.1	82*	-43
CCOC(=O)c1c(=O)n(O)c2ccc(OC)cc2[n+]1[O-]	0	-0.094	-8	5
SMILES	PERK inhibitor	ROMK primary	WT yeast gro inh	Arbovirus anti
Cc1nc2ccccn2c1-c1csc(NCc2ccco2)n1	-1	.	6	9
O=C(CN1CCN(c2ccc(O)cc2)CC1)Nc1ccc(SC(F)F)cc1	0	-0.05	-3	-20
COc1cccc(C2=CC(c3ccc(C)cc3)n3ncnc3N2)c1 (stereo not drawn)	0	-1.1	4	66*
CC1CCN(c2nc(-c3cccnc3)nc3scc(-c4ccccc4)c23)CC1	-1	-0.84	60*	-22
CCC(CO)NCc1ccccc1OC(C)C (stereo not drawn)	0	.	-16	-4
Cc1cc2c(NC(=O)Nc3ccc(F)cc3)cccc2nn1	3.4*	.	.	.
CN(Cc1ccc(OC(F)F)cc1)Cc1nc2c(Br)cc(Br)cc2c(=O)[nH]1	0	1	70*	7
N#C/C(=C\c1ccccc1[N+](=O)[O-])C(=O)NC1CCCCC1	1	.	58*	9
CCOC(=O)c1c(C)n(-c2ccc(OC)cc2)c2c(C/C(C)=N/O)c(Br)c(OC)c(O)c12	1	1	10	1
O=[N+]([O-])/C=C/c1c(OCc2ccccc2)ccc2ccccc12	0	-0.57	77*	-36
C/C(=N\NC(=O)c1c(Cl)c(C)nn1C)c1ccc(NC(=O)c2ccncc2)cc1	0	0.17	9	41*
C/C(=N\N=C(/N)SC1CC(=O)N(c2cccc(Cl)c2)C1=O)c1cccs1 (stereo not drawn)	0	1.7	94*	-1
O=C(Nc1ccc(NC(=O)c2cccs2)cc1Cl)c1ccco1	0	-0.33	0	-10
COc1cccc(-c2csc(N3CCN(C(=O)Nc4ccc(Cl)cc4)CC3)n2)c1	1	0.65	67*	-14
COc1ccc(NC(=O)COc2ccc(C(=O)OCC(=O)N(C(C)C)C(C)C)cc2OC)cc1	-1	0.97	6	16
CCCn1nnc(NC(=S)NC(=O)C(C)(C)C)n1	1	-0.068	-14	7
CC1CCN(c2nc(CN3CCCCC3)nc3scc(-c4ccccc4)c23)CC1	-1	.	68*	-41
Cc1ccc(NC(=S)Nc2ccc(Cl)c(Cl)c2)c(OC(F)F)c1	0	.	80*	-18
C[C@H]1COC2=C1C(=O)C(=O)c1c2ccc2c1CCCC2(C)C	1	.	74*	-13
O=C(COC(=O)C1COc2ccccc2O1)NC(=O)Nc1ccc2c(c1)OCCO2 (stereo not drawn)	1	0.28	99*	0
O=C(Nc1nc(-c2ccc(Cl)cc2Cl)cs1)c1ccc(OCC2CCCO2)cc1 (stereo not drawn)	1	1.1	28	68*
O=c1c2sc3nc(N4CCOCC4)c4c(c3c2ncn1CCc1ccccc1)CCCC4	2	.	-2	10
Cc1nnc(C)n1/N=C/c1ccc(-c2ccccc2)cc1	1	.	2	-6
CCCCn1c(=S)[nH]c2c(oc3ccc(Cl)cc32)c1=O	0	4.8*	3	-6
CCCCCCCCOC(=O)c1nc(Cl)c(Cl)c(N)c1Cl	1	.	69*	-36
SMILES	PERK inhibitor	ROMK primary	WT yeast gro inh	Arbovirus anti
Cc1cc(/C=c2/sc3nc4ccccc4n3c2=O)c(C)n1-c1ccccn1	-1	0.2	19	-9
C/C(=N/Nc1cc(-c2ccccc2)nc(-c2ccccc2)n1)c1ccc(O)cc1	0	-0.0063	98*	-32
COc1ccc(Sc2cc(C(F)(F)F)nc(-c3ccccn3)n2)cc1	0	.	62*	15
COC(=O)C1=C(C)NC2=C(C1c1ccc(O)cc1)S(=O)(=O)c1ccccc12 (stereo not drawn)	0	-0.5	23	-6
C=CCN(c1ccccc1)S(=O)(=O)c1cccc(C(=O)O)c1	3.4*	-0.045	-13	-3
CCCCn1c(O)c(N=Nc2ccccn2)c2ccccc21	1	0.91	68*	2
O=c1c(Br)c(N2CCCCC2)cnn1-c1ccccc1	0	-1.1	-7	-17
COc1ccc(CN(C(=O)/C=C/C(=O)c2ccc(OC)cc2O)C(C(=O)NC2CCCCC2)c2ccncc2)cc1 (stereo not drawn)	-1	-0.64	25	-12
S=C(NCC1CCCO1)N1CCN(Cc2ccccc2Cl)CC1 (stereo not drawn)	-1	0.052	-3	0
